Compounds with a hit are over-represented: about 4.4% of the library has one in this group of screens.
D1 agonist: Allosteric Agonists of the Human D1 Dopamine Receptor: qHTS. activation, % at 2 µM. AID 504660, 2011. 360,000 compounds, 1% hits. HEK293 T-REx D1 cells, calcium flux, agonist mode; also: 0% is about no effect
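Inducible HEK293 T-REx D1 cells, force-coupled to calcium signalling, were plated at 4000 cells/well with tetracycline and held overnight at 30 C. After no-wash calcium dye loading, compound-evoked calcium rise over 180 s flagged agonists.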
USP1-UAF1 inh: Inhibitors of USP1/UAF1: Primary Screen; recombinant USP1/UAF1, Ub-Rhodamine cleavage fluorescence; Potency, µM (titrated, usually from 57.1 µM), without a hit: at the highest dose activity change, negative = inhibition, hits mostly inhibitors; 390,000 compounds, 0.23% hits; active = well fitted inhibition curve with a large enough effect; also: potency is read from the fitted curve at half-maximal effect; % is scaled to controls: 0 for no effect and ±100 for the full control effect; nearly all actives have a fitted effect of over 60% in size
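1 nM enzyme complex + cpd, 15 min RT; start with Ub-Rho 150nM final; kinetic fluorescence ex 480/em 540, 6 reads q60 s. Buffer 50mM HEPES pH 7.8, 0.5mM EDTA, 0.1 mg/ml BSA, 1mM TCEP, 0.01% Tween-20.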
D1 antagonist: Antagonist of Human D 1 Dopamine Receptor: qHTS; D(1A) dopamine receptor (Homo sapiens), P21728; HEK293 TREx D1 cells, calcium flux, dopamine EC80; stronger effect = lower value; activity change, negative = inhibition, % at 10 µM; 360,000 compounds, 3.2% hits; AID 504652, 2011; in the data active = activity change below about -30%; also: % is scaled to controls: 0 for no effect and ±100 for the full control effect
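Compound effects on dopamine-evoked calcium signalling were measured in tetracycline-induced HEK293 Trex D1 cells. Dopamine at EC80 followed a 180 s compound pre-read, and fluorescence was tracked kinetically for 180 s more.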
TRHR agonist: qHTS for Small Molecule Agonists and Allosteric Enhancers of Human TRH Receptor: Primary Screen for Agonists | 360,000 compounds, 0.18% hits | TRHR cells, calcium flux fluo-8, FDSS agonist mode | AID 493084, 2011 | Thyrotropin-releasing hormone receptor (Homo sapiens), P34981 | activation, % at 2 µM; also: 0% is about no effect
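Read-out: compound-evoked intracellular calcium rise in TRHR cells, fluo-8 dye, kinetic FDSS fluorescence at 1 s/cycle following a 10-cycle baseline. Cells cultured overnight before dye loading (30 min–1.5 h, RT).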
TRHR PAM: qHTS for Small Molecule Agonists and Allosteric Enhancers of Human TRH Receptor: Primary Screen for Enhancers | enhancement, % at 2 µM | 360,000 compounds, 0.66% hits | AID 493056, 2011 | TRHR cells, fluo-8 calcium fluorescence, EC20 TRH enhancement; in the data active = enhancement above about 30%; also: 0% is about no effect
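TRHR-expressing cells loaded with fluo-8 calcium dye were read kinetically (ex 480/em 530) during compound addition, then stimulated with an EC20 of TRH (10 nM final). Enhancement of the Gq-mediated intracellular calcium response was scored.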
D1 PAM: Potentiators of Human D1 Dopamine Receptor: qHTS. D(1A) dopamine receptor (Homo sapiens), P21728. HEK293 TREx D1 cells, calcium flux, dopamine EC20 potentiation. potentiation, % at 10 µM. 360,000 compounds, 0.036% hits; in the data active = potentiation above about 30%; also: 0% is about no effect
* marks the source's active call; other numbers are inactive results. Rule as the data show it, unless noted: active = activation above about 30%; inactive = the rest.

For O=C(Nc1ccc(O)c(-c2nc3ccccc3o2)c1)c1sc2ccccc2c1Cl the results were D1 agonist 0, USP1-UAF1 inh 10%, D1 antagonist -30*, TRHR agonist 0, TRHR PAM 1 and D1 PAM 0.
CCN(CC)S(=O)(=O)c1ccc(NCCCn2ccnc2)c([N+](=O)[O-])c1 was read as D1 agonist 0, USP1-UAF1 inh -14%, D1 antagonist -7, TRHR agonist 0, TRHR PAM -18 and D1 PAM 2.
Screening Cc1cc2c(s1)c1cnn(Cc3c(F)c(F)c(C(F)(F)F)c(F)c3F)c(=O)c1n2C returned D1 agonist 1, D1 antagonist 7, TRHR agonist 0, TRHR PAM 1 and D1 PAM 1.
`COC(=O)c1nnn(-c2nonc2N)c1CSc1nc2ccccc2s1` gave D1 agonist -1, USP1-UAF1 inh -11%, D1 antagonist -25, TRHR agonist 0, TRHR PAM 3 and D1 PAM -4.
For COc1cccc(NC(=O)c2ccc3nc(Cc4ccccc4)oc3c2)c1 the results were D1 agonist 7, USP1-UAF1 inh inconclusive, D1 antagonist -8, TRHR agonist 0, TRHR PAM 2 and D1 PAM 0.
`Cc1ccc(C(=O)NCC(=O)OC(C(=O)Nc2cc(C(F)(F)F)ccc2Cl)c2ccccc2)cc1` (centres undefined) gave D1 agonist 2, D1 antagonist 11, TRHR agonist 3, TRHR PAM -10 and D1 PAM 1.
COc1ccc(C(CNC(=O)c2ccc(C)cc2)N2CCOCC2)cc1 (centres undefined) was read as D1 agonist 1, USP1-UAF1 inh -19%, D1 antagonist 0, TRHR agonist 1, TRHR PAM -4 and D1 PAM 0.
Screening Cc1ccc(CNCC(O)(c2ccccc2)c2ccc(Cl)cc2)cc1 (centres undefined) returned D1 agonist 19, USP1-UAF1 inh -21%, D1 antagonist 18, TRHR agonist 1, TRHR PAM 0 and D1 PAM -4.
Screening CCN(CC)CCCNC(=O)CCCn1c(=O)[nH]c2ccc(Br)cc2c1=O returned D1 agonist 0, USP1-UAF1 inh -22%, D1 antagonist -31*, TRHR agonist 0, TRHR PAM 4 and D1 PAM 3.
Screening Cc1nc2ccccc2n1CC(O)COc1ccc(Br)cc1 (centres undefined) returned D1 agonist 11, USP1-UAF1 inh -5%, D1 antagonist -20, TRHR agonist 1, TRHR PAM -10 and D1 PAM -4.
S=C(NCc1ccco1)N1CCN(c2ccccc2Cl)CC1 was read as D1 agonist 3, USP1-UAF1 inh -17%, D1 antagonist -33*, TRHR agonist 0, TRHR PAM -9 and D1 PAM -9.
Screening Cc1onc(-c2c(F)cccc2Cl)c1C(=O)N1CCc2ccccc21 returned D1 agonist 1, USP1-UAF1 inh -13%, D1 antagonist 3, TRHR agonist 0, TRHR PAM 13 and D1 PAM 5.
Screening COc1ccc(-n2c(=O)c3sc4ccccc4c3n(CC(=O)NCc3ccccc3)c2=O)cc1 returned D1 agonist 2, USP1-UAF1 inh -21%, D1 antagonist 11, TRHR agonist 0, TRHR PAM 3 and D1 PAM 3.
For CC(C)NC(=O)C1CCN(C2CCN(C(=O)Cc3ccc4c(c3)OCO4)CC2)CC1 the results were D1 agonist 0, USP1-UAF1 inh -25%, D1 antagonist -33*, TRHR agonist 0, TRHR PAM -1 and D1 PAM -4.
